Measured values published in the supplement of paper PMC10849652.
About 8,800 targets were measured; listed, in parts, are those with a hit and a random draw of the rest. About 0.5% of all pairs of compound and target were hits.

Tests used:
Assay in all cases: log2 fold change, soluble protein after heating vs DMSO (PISA); higher = thermal stabilisation; K562 lysate, 10 uM; active = over 0.2 and 3.5 SD of the protein, either way, in both replicates (recomputed)
[1] = compound: CCCS(=O)(=O)Nc1ccc(F)c(C(=O)c2c[nH]c3ncc(-c4ccc(Cl)cc4)cc23)c1F [vemurafenib]
In short: (§1)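 Following dounce homogenisation of K562 pellets in PBS pH 7.4 with 1 mM MgCl2, crude extract at 1 mg/mL protein was incubated for 30 min with 10 μM compound. Aliquots were then heated for 3 min over 48°C-58°C and pooled, NP-40 was added to 0.5% at 4°C, and soluble protein was recovered as the supernatant at 21,000xg for 90 min. Channel-sum-equalised TMTpro 16plex LC-MS/MS quantified this protein. Each value, from duplicates, is a log-two fold change in thermal stability relative to solvent controls.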

[2] = compound: CCCS(=O)(=O)Nc1ccc(F)c(C(=O)c2c[nH]c3ncc(Cl)cc23)c1F
In short: as §1

[3] = compound: CCN(CCCOc1ccc2c(Nc3cc(CC(=O)Nc4cccc(F)c4)[nH]n3)ncnc2c1)CCOP(=O)(O)O [barasertib]
In short: as §1

[4] = compound: CC[C@@H]1C(=O)N(C)c2cnc(Nc3ccc(C(=O)NC4CCN(C)CC4)cc3OC)nc2N1C1CCCC1
In short: as §1

[5] = compound: CC[C@@H]1C(=O)N(C)c2cnc(Nc3ccc(C(=O)N[C@H]4CC[C@H](N5CCN(CC6CC6)CC5)CC4)cc3OC)nc2N1C(C)C [volasertib]
In short: as §1

[6] = compound: CCn1c(C(=O)N(C2CC2)C2CC2)cc2c3c(ncn3C)c(Nc3cc(C)n(C)n3)nc21
In short: as §1

[7] = compound: CCn1cc(-c2ccnc3[nH]c(-c4cccc(CN(C)C)c4)cc23)c(-c2ccc(NC(=O)N(C)C)cc2)n1
In short: as §1

[8] = compound: CN1CCC(CNc2ccc3ncc(-c4cccc(OC(F)(F)F)c4)n3n2)CC1
In short: as §1

[9] = compound: CN1CCN(CCOc2cc(OC3CCOCC3)c3c(Nc4c(Cl)ccc5c4OCO5)ncnc3c2)CC1 [saracatinib]
In short: as §1

[10] = compound: CN1CCN(c2nc(C3=C(c4c[nH]c5ccccc45)C(=O)NC3=O)c3ccccc3n2)CC1 [sotrastaurin]
In short: as §1

[11] = compound: CN1CC[C@H](c2c(O)cc(O)c3c(=O)cc(-c4ccccc4Cl)oc23)[C@H](O)C1 [alvocidib]
In short: as §1

[12] = compound: CN1CCc2c(c3ccccc3n2Cc2ccc(C(=O)NO)cc2)C1 [Tubastatin A]
In short: as §1

[13] = compound: CNC(=O)C1=CC=CC=C1NC2=NC(=NC=C2Cl)NC3=C(C=C(C=C3)N4CCOCC4)OC
In short: as §1

[14] = compound: CNC(=O)c1ccc(Nc2ncc(C(F)(F)F)c(NCc3nccnc3N(C)S(C)(=O)=O)n2)cc1 [defactinib]
In short: as §1

[15] = compound: CNc1nc(-c2ccc3c(N)n[nH]c3c2)cc(N2C[C@@H](C(=O)NC3CCCCC3)CC[C@H]2C)n1
In short: as §1

[16] = compound: COC(=O)N[C@@H](C)CNc1nccc(-c2cn(C(C)C)nc2-c2cc(Cl)cc(NS(C)(=O)=O)c2F)n1 [encorafenib]
In short: as §1

[17] = compound: COC(=O)[C@H](CCSC)NC(=O)C1=C(C=C(C=C1)NC[C@H](CS)N)C2=CC=CC=C2
In short: as §1

[18] = compound: COc1cc(Nc2ncc3c(n2)-c2ccc(Cl)cc2C(c2c(F)cccc2OC)=NC3)ccc1C(=O)O [alisertib]
In short: as §1

[19] = compound: COc1cc2nc(-c3cc(F)ccc3O)nc(N[C@@H]3CNC[C@H]3C(C)(C)O)c2cc1OC
In short: as §1

[20] = compound: COc1cc2ncnc(Nc3ccc(F)c(Cl)c3)c2cc1OCCCN1CCOCC1 [gefitinib]
In short: as §1

Measured: log2 fold change

MTA2 (UniProt O94776)
inactive: [1] 0.007 | [2] 0.018 | [3] 0.026 | [4] 0.03 | [5] -0.008 | [6] 0.025 | [7] -0.021 | [8] -0.031 | [9] 0.015 | [10] 0.042 | [11] 0.005 | [12] -0.049 | [13] -0.002 | [14] 0.016 | [15] -0.01 | [16] 0.009 | [17] 0.134 | [18] 0.012 | [19] -0.005 | [20] -0.02

NR3C1 isoform 3 (UniProt P04150)
Chain of UniProt P04150 (P04150 whole entry, looked up): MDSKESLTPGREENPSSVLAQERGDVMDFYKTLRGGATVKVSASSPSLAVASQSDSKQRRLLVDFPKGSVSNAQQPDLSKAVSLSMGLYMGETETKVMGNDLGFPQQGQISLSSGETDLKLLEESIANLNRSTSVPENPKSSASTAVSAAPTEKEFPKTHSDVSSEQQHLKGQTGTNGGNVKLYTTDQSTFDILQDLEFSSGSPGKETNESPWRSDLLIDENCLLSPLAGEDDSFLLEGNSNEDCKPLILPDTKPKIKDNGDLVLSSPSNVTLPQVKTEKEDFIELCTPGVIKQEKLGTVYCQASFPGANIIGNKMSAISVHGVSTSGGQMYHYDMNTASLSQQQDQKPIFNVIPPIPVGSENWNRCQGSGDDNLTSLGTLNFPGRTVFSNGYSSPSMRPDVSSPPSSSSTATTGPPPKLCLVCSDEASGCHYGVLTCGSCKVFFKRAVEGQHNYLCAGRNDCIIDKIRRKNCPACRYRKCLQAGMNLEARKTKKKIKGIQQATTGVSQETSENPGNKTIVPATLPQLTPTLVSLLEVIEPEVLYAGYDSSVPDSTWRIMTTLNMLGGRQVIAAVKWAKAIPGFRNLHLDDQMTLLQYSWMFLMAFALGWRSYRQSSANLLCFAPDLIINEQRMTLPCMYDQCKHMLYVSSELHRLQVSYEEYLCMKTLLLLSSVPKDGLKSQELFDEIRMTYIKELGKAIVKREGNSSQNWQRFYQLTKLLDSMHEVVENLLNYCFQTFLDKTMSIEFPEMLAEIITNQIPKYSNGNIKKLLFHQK
inactive: [1] -0.138 | [2] 0.027 | [3] -0.385 | [4] -0.086 | [5] -0.046 | [6] 0.001 | [7] 0.07 | [8] -0.081 | [9] 0.072 | [10] -0.016 | [11] -0.004 | [12] -0.088 | [13] 0.048 | [14] 0.021 | [15] -0.093 | [16] 0.05 | [17] 0.029 | [18] 0.045 | [19] -0.001 | [20] 0.013

PARG (UniProt Q86W56)
inactive: [1] 0.028 | [2] 0.033 | [3] 0.008 | [4] -0.027 | [5] -0.018 | [6] -0.015 | [7] 0.065 | [8] -0.032 | [9] 0.006 | [10] 0.02 | [11] 0.03 | [12] -0.055 | [13] 0.029 | [14] 0.041 | [15] -0.016 | [16] 0.027 | [17] 0.042 | [18] 0 | [19] 0.01 | [20] 0.046

PBK (UniProt Q96KB5)
inactive: [1] -0.006 | [2] 0.002 | [3] -0.009 | [4] -0.069 | [5] -0.033 | [6] 0.039 | [7] 0.043 | [8] -0.017 | [9] -0.018 | [10] -0.015 | [11] 0.013 | [12] -0.041 | [13] -0.001 | [14] -0.004 | [15] -0.015 | [16] -0.011 | [17] 0.099 | [18] -0.013 | [19] -0.003 | [20] -0.023

OSBP2 (UniProt Q969R2)
Chain of UniProt Q969R2 (Q969R2 whole entry, looked up): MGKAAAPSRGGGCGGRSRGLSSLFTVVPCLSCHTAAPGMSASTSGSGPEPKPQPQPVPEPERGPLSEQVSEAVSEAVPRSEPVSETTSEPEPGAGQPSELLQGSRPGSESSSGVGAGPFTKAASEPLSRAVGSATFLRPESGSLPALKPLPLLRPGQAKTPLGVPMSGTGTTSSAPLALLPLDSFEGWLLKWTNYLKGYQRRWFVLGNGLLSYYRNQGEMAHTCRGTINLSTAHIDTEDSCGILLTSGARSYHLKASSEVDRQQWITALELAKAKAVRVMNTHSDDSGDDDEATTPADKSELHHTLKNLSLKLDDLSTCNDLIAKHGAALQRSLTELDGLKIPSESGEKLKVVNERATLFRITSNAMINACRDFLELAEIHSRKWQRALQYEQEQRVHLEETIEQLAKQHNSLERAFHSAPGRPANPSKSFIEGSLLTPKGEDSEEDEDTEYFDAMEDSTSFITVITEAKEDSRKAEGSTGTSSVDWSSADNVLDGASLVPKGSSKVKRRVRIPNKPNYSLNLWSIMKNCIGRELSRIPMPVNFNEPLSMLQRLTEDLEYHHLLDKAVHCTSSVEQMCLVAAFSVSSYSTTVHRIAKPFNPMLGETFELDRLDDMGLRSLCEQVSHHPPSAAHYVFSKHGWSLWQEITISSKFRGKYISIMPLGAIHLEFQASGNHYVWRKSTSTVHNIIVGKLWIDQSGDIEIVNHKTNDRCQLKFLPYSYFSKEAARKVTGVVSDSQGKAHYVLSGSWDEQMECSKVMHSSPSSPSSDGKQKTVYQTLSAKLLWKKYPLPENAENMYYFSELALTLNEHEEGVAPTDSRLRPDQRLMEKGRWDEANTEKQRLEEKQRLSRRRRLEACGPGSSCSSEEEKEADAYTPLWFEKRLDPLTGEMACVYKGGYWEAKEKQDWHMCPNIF
inactive: [1] -0.056 | [2] -0.014 | [3] -0.055 | [4] 0.062 | [5] -0.077 | [6] -0.001 | [8] 0.279 | [9] 0.068 | [10] 0.104 | [11] -0.211 | [12] 0.047 | [13] -0.102 | [14] 0.011 | [15] -0.032 | [16] 0.04 | [17] -0.1 | [18] 0.052 | [19] -0.033 | [20] 0.011
active: [7] -0.881

NACC1 (UniProt Q96RE7)
inactive: [1] -0.039 | [2] -0.003 | [3] 0.039 | [4] -0.027 | [5] 0.008 | [6] 0.004 | [7] -0.059 | [8] -0.003 | [9] -0.016 | [10] 0.034 | [11] -0.02 | [12] -0.086 | [13] 0.002 | [14] -0.01 | [15] 0.016 | [16] 0.022 | [17] 0.024 | [18] 0.018 | [19] -0.012 | [20] -0.019

ORC1 (UniProt Q13415)
inactive: [4] 0.185 | [16] 0.018 | [17] -0.188

MYH6 (UniProt P13533)
Chain of UniProt P13533 (P13533 whole entry, looked up): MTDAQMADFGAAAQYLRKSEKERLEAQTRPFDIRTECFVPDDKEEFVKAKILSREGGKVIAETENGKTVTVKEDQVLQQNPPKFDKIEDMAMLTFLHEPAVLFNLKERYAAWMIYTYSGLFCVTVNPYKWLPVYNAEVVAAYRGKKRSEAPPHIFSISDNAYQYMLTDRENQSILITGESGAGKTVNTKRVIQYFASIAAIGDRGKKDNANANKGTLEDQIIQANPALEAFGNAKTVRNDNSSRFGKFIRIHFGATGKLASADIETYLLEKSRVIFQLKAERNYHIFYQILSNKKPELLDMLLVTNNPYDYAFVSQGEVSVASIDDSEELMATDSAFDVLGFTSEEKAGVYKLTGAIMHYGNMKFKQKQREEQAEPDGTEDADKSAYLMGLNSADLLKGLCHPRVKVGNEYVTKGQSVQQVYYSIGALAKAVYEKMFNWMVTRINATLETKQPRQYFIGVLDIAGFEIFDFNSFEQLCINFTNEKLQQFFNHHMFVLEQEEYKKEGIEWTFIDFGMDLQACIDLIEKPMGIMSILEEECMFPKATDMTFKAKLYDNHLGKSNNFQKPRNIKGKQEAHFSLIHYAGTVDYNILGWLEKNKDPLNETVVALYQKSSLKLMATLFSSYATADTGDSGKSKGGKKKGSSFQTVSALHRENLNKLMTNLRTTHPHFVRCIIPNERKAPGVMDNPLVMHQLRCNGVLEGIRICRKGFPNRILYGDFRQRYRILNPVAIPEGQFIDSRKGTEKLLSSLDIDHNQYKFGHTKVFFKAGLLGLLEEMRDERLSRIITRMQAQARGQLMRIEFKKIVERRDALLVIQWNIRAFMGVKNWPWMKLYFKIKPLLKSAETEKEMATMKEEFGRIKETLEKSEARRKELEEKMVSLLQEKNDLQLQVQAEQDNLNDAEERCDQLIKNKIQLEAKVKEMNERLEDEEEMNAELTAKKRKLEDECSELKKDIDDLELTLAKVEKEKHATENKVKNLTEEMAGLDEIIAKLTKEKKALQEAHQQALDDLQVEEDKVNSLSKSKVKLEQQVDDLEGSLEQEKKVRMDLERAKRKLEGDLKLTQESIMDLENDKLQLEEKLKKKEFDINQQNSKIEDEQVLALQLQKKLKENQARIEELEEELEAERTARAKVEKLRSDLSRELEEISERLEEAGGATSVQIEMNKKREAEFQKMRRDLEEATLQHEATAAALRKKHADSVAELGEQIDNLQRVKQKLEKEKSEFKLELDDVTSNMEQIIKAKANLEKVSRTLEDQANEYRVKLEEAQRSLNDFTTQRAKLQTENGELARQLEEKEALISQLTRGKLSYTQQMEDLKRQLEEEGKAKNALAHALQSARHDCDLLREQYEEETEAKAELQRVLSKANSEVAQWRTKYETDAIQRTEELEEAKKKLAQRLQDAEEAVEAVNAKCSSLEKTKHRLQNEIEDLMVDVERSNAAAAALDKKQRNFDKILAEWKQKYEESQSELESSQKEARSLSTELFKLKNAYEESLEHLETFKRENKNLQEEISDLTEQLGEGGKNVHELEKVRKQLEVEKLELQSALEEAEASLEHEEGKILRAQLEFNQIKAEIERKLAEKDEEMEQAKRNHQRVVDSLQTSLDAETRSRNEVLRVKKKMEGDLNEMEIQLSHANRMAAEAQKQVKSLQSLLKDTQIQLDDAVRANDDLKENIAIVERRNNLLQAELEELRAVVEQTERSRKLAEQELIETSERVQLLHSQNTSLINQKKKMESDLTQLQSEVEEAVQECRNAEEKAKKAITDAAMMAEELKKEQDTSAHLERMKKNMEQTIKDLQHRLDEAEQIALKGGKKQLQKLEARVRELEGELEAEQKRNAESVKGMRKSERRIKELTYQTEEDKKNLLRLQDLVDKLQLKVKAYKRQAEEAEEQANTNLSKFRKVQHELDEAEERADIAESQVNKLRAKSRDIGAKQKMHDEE
inactive: [2] -0.081 | [3] 0.006 | [4] 0.215 | [5] 0.084 | [6] -0.137 | [10] -0.017 | [12] 0.142 | [13] -0.06 | [16] -0.048 | [17] 0.082 | [19] 0.206

NR2F2 (UniProt P24468)
inactive: [2] -0.081 | [3] 0.01 | [5] -0.146 | [6] -0.028 | [7] 0.005 | [8] -0.216 | [9] 0.014 | [10] 0.013 | [11] -0.053 | [12] -0.154 | [13] 0.056 | [15] -0.047 | [18] 0.072 | [19] 0.012 | [20] -0.077

MTHFD1 (UniProt V9GZ32)
inactive: [2] 0.008 | [5] -0.145 | [18] 0.108 | [19] 0 | [20] -0.073

OSBPL1A (UniProt Q9BXW6)
inactive: [2] 0.028 | [3] 0.007 | [5] 0.019 | [7] -0.095 | [8] 0.05 | [9] 0.013 | [10] 0.038 | [11] -0.035 | [13] 0.091 | [15] 0.099 | [18] -0.071 | [19] 0.048 | [20] 0.135

NAA16 (UniProt Q6N069)
active: [1] 0.902
inactive: [2] -0.048 | [3] 0.246 | [4] -0.049 | [5] -0.078 | [6] 0.057 | [9] -0.012 | [12] -0.097 | [14] 0.086 | [15] -0.05 | [16] 0.062 | [17] 0.169 | [18] 0.11 | [19] -0.03 | [20] 0.142

PANK2 (UniProt Q9BZ23)
active: [18] 0.35
inactive: [1] 0.093 | [2] -0.036 | [3] -0.047 | [4] 0.011 | [5] -0.086 | [6] 0.002 | [7] -0.167 | [8] -0.057 | [9] 0.068 | [10] 0.027 | [11] 0.057 | [12] 0.108 | [14] 0.023 | [15] 0 | [16] -0.01 | [17] 0.014 | [19] -0.046 | [20] -0.233

NFATC4 isoform 2 (UniProt Q14934)
inactive: [1] 0.081 | [2] -0.013 | [3] 0.059 | [4] -0.05 | [5] -0.004 | [7] 0.053 | [8] 0.068 | [9] 0.044 | [10] 0.026 | [11] -0.062 | [14] -0.12 | [15] 0.023 | [16] 0.011 | [17] -0.032 | [18] 0.048 | [19] 0.244 | [20] 0.132

PAGE4 (UniProt O60829)
Chain of UniProt O60829 (O60829 whole entry, looked up): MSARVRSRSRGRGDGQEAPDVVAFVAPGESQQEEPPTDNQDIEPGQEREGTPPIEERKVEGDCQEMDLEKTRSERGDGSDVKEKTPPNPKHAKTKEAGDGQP
inactive: [2] 0.015 | [3] 0.108 | [4] 0.039 | [5] 0.002 | [6] -0.042 | [7] 0.476 | [8] -0.158 | [9] 0.046 | [10] 0.092 | [11] 0.086 | [12] 0.027 | [13] -0.072 | [15] -0.038 | [16] -0.005 | [17] -0.086 | [19] 0.057

PAGE2B (UniProt Q5JRK9)
Chain of UniProt Q5JRK9 (Q5JRK9 whole entry, looked up): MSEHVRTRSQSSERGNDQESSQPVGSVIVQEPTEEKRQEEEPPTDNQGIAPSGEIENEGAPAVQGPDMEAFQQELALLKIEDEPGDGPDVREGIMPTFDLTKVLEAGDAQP
inactive: [1] 0.008 | [2] -0.056 | [4] -0.027 | [5] -0.013 | [6] -0.008 | [7] -0.034 | [8] -0.239 | [9] 0.176 | [10] 0.05 | [11] 0.059 | [12] 0.175 | [13] 0.097 | [14] 0.253 | [15] 0.072 | [16] 0.089 | [17] -0.001 | [18] 0.053 | [19] -0.091 | [20] -0.051

NEXN (UniProt Q0ZGT2)
inactive: [1] 0.073 | [2] 0.218 | [3] 0.101 | [4] -0.132 | [5] 0.051 | [6] 0.075 | [7] -0.231 | [8] 0.209 | [9] 0.026 | [11] -0.102 | [12] -0.049 | [13] 0.026 | [14] 0.134 | [15] 0.158 | [16] -0.096 | [17] 0.044 | [18] 0.004 | [19] -0.086 | [20] 0.092

MUC5AC (UniProt P98088)
inactive: [6] 0 | [12] -0.03 | [18] -0.233 | [20] 0.013

NUB1 isoform 2 (UniProt Q9Y5A7)
inactive: [10] -0.003

PARD3B (UniProt Q8TEW8)
Chain of UniProt Q8TEW8 (Q8TEW8 whole entry, looked up): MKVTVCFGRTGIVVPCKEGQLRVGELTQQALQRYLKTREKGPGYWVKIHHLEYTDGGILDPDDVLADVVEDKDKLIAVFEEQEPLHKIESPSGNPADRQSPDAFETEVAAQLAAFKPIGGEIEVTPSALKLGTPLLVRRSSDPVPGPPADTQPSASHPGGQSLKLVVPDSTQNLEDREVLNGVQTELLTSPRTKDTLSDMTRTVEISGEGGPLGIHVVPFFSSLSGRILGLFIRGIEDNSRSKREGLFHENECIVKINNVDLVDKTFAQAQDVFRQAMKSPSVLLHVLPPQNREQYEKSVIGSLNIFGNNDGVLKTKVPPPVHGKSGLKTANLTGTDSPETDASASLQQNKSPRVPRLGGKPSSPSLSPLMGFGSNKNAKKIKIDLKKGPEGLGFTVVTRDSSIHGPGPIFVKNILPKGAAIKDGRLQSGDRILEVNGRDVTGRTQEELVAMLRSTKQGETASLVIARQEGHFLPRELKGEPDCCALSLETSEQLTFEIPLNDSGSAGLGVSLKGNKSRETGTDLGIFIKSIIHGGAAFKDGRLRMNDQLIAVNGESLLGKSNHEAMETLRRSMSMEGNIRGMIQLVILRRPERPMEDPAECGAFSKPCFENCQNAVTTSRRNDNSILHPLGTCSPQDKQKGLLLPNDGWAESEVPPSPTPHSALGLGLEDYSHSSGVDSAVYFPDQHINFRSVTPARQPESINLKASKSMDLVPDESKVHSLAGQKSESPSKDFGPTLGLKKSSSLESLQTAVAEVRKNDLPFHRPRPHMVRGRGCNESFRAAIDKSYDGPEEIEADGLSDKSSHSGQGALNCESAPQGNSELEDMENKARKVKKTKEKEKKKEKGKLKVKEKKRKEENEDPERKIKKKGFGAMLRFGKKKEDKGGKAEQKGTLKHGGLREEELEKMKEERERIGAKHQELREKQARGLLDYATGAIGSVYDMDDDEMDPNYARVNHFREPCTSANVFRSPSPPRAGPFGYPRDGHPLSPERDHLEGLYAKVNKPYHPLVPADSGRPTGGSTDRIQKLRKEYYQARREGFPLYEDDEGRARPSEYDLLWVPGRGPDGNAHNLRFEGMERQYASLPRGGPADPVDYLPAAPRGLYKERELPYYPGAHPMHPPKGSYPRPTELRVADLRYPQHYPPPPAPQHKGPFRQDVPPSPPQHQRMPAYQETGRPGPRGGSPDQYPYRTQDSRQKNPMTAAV
inactive: [7] 1.46 | [8] -0.046 | [9] -0.002 | [11] -0.125 | [13] 0.005 | [15] 0.093

MYLK (UniProt Q15746)
inactive: [1] -0.254 | [2] -0.022 | [3] -0.097 | [5] -0.053 | [7] -0.169 | [8] 0.014 | [10] -0.084 | [11] 0.097 | [14] 0.128 | [16] 0.154 | [17] -0.008 | [18] -0.001 | [19] -0.109 | [20] 0.071
active: [4] -0.675

MXRA7 (UniProt P84157)
inactive: [1] -0.134 | [2] 0.094 | [4] -0.006 | [5] 0.054 | [6] 0.049 | [7] -0.182 | [8] 0.167 | [9] 0.02 | [10] -0.064 | [11] -0.002 | [12] -0.056 | [13] -0.052 | [14] -0.239 | [15] 0.131 | [16] 0.051 | [17] -0.028 | [18] -0.19 | [19] -0.009 | [20] 0.177
